# Inconclusive results are not listed. Active and inactive are the calls of the source. The call rests on the fitted dose curve; in most records, active means well fitted inhibition curve with a large enough effect; inconclusive means small, poorly fitted or top-dose-only effect; inactive means no such curve, though single readings can be large or run the other way.
# Test: Confirmation assay for measurement of the activity of small molecule inhibitors on Zika virus induced Caspase-3 activity in human astrocytoma cells
# Procedure, shortened: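 In this cell-based format, inhibitor was applied to SNB-19 cells one hour before Zika virus challenge at 2 FFU/cell. After 6 h at 37 C, Caspase-Glo 3/7 reagent was added for 30 min at room temperature, and the signal was normalized to uninfected and infected wells.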
row,Structure (SMILES),Potency
1,O=C(Nc1ccc(OC(F)(F)F)cc1)c1sccc1NCc1ccnc2ccccc12,6.9 µM (active)
2,O=C1C(Cl)=C(NCCN2CCOCC2)C(=O)c2ncccc21,5.48 µM (active)
3,CC(C)OC(=O)CCCC=CC[C@@H]1[C@H](C=C[C@@H](O)COc2cccc(C(F)(F)F)c2)[C@H](O)C[C@@H]1O,inactive
4,C/C(=N\O)c1ccc(OCC(=O)N2CCCCC2)cc1,8.69 µM (active)
5,Nc1ccc2c(c1)CN1C(=O)c3ccccc3C1=N2,3.37 µM (active)
6,COc1cccc(-c2ccc(NC(=O)C3=C(C(=O)O)CCC3)c(F)c2)c1,3.46 µM (active)
7,COc1cccc(-c2cc(=O)c3ccccc3o2)c1N,7.74 µM (active)
8,C[C@@H]1CCN(C(=O)CC#N)C[C@H]1N(C)c1ncnc2[nH]ccc12,inactive
9,COc1ccc2nc(NC(=O)Nc3ccccc3)sc2c1,21.8 µM (active)
10,Oc1ccc(/C=C/c2cc(O)cc(O)c2)cc1,13.8 µM (active)
11,Cc1nc(-c2ccc(OCC(C)C)c(C#N)c2)sc1C(=O)O,2.45 µM (active)
12,Cc1c(N)c(=O)n(-c2ccccc2)n1C,inactive
13,CCC(C)SSc1ncc[nH]1 (stereo not given),inactive
14,C[C@@H](N)c1ccc(C(=O)Nc2ccnc3[nH]ccc23)cc1,inactive
15,CC1(C)Cc2c(sc(NC(=S)NC(=O)c3ccccc3)c2C(=O)O)CO1,inactive
16,CC(C(=O)O)c1ccc(C(=O)c2cccs2)cc1 (stereo not given),17.3 µM (active)
17,COc1ccc(NC(=O)/C=C/c2ccc(Cl)cc2)cc1,3.46 µM (active)
18,CC(=NNC(=S)N1CCC1)c1ccccn1,inactive
19,OCc1ccc(-c2ccc(-c3ccc(CO)s3)o2)s1,0.218 µM (active)
20,O=S(=O)(O)CCSSCCS(=O)(=O)O,inactive
21,COc1ccc(-c2cc(=O)c3c(O)cc(O)cc3o2)cc1O,13.8 µM (active)
22,O=C(OCc1ccccc1)c1ccc(O)cc1,19.5 µM (active)
23,CC(=O)Nc1ccc([C@H](C)C(=O)Nc2ncc(C(C)C)s2)cc1,9.75 µM (active)
24,CC(C(=O)O)c1ccc2c(c1)[nH]c1ccc(Cl)cc12 (stereo not given),inactive
25,CCCCC1C(=O)N(c2ccccc2)N(c2ccc(O)cc2)C1=O (stereo not given),inactive

# Source: PubChem BioAssay AID1224853 (National Center for Advancing Translational Sciences (NCATS), 2016)
